Data published in PubChem BioAssay AID1159580 (chemical genetic matrix, 2015).
Among all 5,500 compounds or so, about 2,000 (36%) were called active. Inconclusive results (about 18%) are left out. Cut-off read from the data, not from the text of the source: active = normalized growth mostly below about 0.91 (no sharp cut-off); inconclusive = no clear call, values can overlap the other calls; inactive = mostly above about 0.92. The list shows a part of the results.

Assay: chemical genetic growth profiling, strain panel (AID 1159580);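 note: tested at 20 µM; growth read once vehicle control cultures reached saturation at 30 °C; 1 = growth at the plate median or of vehicle wells; lower values mean less growth of the strain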
Conditions: growth OD

Measured: normalized growth

CNC(C)C(O)c1ccccc1 (centres undefined)
inactive: S. cerevisiae deletion strains, locus YJR043C, strain POL32, active compounds read low 0.999 | S. cerevisiae deletion strains, locus YJR066W, strain TOR1, active compounds read low 0.987 | S. cerevisiae deletion strains, locus YKL009W, strain mrt4, active compounds read low 1.01 | S. cerevisiae deletion strains, locus YKL068W, active compounds read low 1.01 | S. cerevisiae deletion strains, locus YKL085W, strain MDH1 (second series), active compounds read low 1 | S. cerevisiae deletion strains, locus YKL085W, strain MDH1, active compounds read low 1 | S. cerevisiae deletion strains, locus YKL160W, strain elf1, active compounds read low 1.02 | S. cerevisiae deletion strains, locus YKL190W, strain CNB1, active compounds read low 1.01 | S. cerevisiae deletion strains, locus YKR001C, strain vps1, active compounds read low 1.03 | S. cerevisiae deletion strains, locus YKR026C, strain gcn3, active compounds read low 1.01 | S. cerevisiae deletion strains, locus YKR091W, strain srl3, active compounds read low 1.01 | S. cerevisiae deletion strains, locus YLL001W, strain dnm1, active compounds read low 1.03 | S. cerevisiae deletion strains, locus YLL026W, active compounds read low 1.01 | S. cerevisiae deletion strains, locus YLL041C, strain sdh2, active compounds read low 1.01 | S. cerevisiae deletion strains, locus YLR027C, strain aat2, active compounds read low 1.02 | S. cerevisiae deletion strains, locus YLR039C, strain RIC1, active compounds read low 0.995 | S. cerevisiae deletion strains, locus YLR058C, strain SHM2, active compounds read low 1 | S. cerevisiae deletion strains, locus YLR102C, strain apc9, active compounds read low 1.02 | S. cerevisiae deletion strains, locus YLR113W, strain HOG1, active compounds read low 0.963 | S. cerevisiae deletion strains, locus YLR221C, strain rsa3, active compounds read low 1.01 | S. cerevisiae deletion strains, locus YLR258W, strain gsy2, active compounds read low 1.01 | S. cerevisiae deletion strains, locus YLR262C, strain YPT6 (second series), active compounds read low 1.01 | S. cerevisiae deletion strains, locus YLR262C, strain YPT6, active compounds read low 1.03 | S. cerevisiae deletion strains, locus YLR268W, strain sec22, active compounds read low 1.02 | S. cerevisiae deletion strains, locus YLR320W, strain mms22, active compounds read low 1.02 | S. cerevisiae deletion strains, locus YLR330W, strain CHS5, active compounds read low 1 | S. cerevisiae deletion strains, locus YLR342W, strain FKS1 (second series), active compounds read low 1 | S. cerevisiae deletion strains, locus YLR342W, strain FKS1, active compounds read low 1.02 | S. cerevisiae deletion strains, locus YLR357W, strain rsc2, active compounds read low 1.05 | S. cerevisiae deletion strains, locus YLR370C, strain arc18, active compounds read low 1.01 | S. cerevisiae deletion strains, locus YLR371W, strain rom2, active compounds read low 1.02 | S. cerevisiae deletion strains, locus YLR384C, strain iki3, active compounds read low 1.02 | S. cerevisiae deletion strains, locus YLR418C, strain cdc73, active compounds read low 1.04 | S. cerevisiae deletion strains, locus YML016C, strain PPZ1, active compounds read low 1.01 | S. cerevisiae deletion strains, locus YML032C, strain rad52, active compounds read low 1.03 | S. cerevisiae deletion strains, locus YML120C, strain ndi1, active compounds read low 1.02 | S. cerevisiae deletion strains, locus YML124C, strain tub3, active compounds read low 1.03 | S. cerevisiae deletion strains, locus YMR058W, strain fet3, active compounds read low 1.02 | S. cerevisiae deletion strains, locus YMR078C, strain ctf18, active compounds read low 1.03 | S. cerevisiae deletion strains, locus YMR125W, strain sto1, active compounds read low 0.996 | S. cerevisiae deletion strains, locus YMR129W, active compounds read low 1 | S. cerevisiae deletion strains, locus YMR205C, strain PFK2, active compounds read low 1.01 | S. cerevisiae deletion strains, locus YMR223W, strain ubp8, active compounds read low 1.02 | S. cerevisiae deletion strains, locus YMR231W, strain pep5, active compounds read low 1.01 | S. cerevisiae deletion strains, locus YMR307W, strain GAS1, active compounds read low 1.02 | S. cerevisiae deletion strains, locus YNL067W, strain RPL9B, active compounds read low 1 | S. cerevisiae deletion strains, locus YNL071W, strain lat1, active compounds read low 1.02 | S. cerevisiae deletion strains, locus YNL128W, strain TEP1, active compounds read low 1.02 | S. cerevisiae deletion strains, locus YNL183C, strain NPR1, active compounds read low 0.971 | S. cerevisiae deletion strains, locus YNL209W, strain ssb2, active compounds read low 1.01 | S. cerevisiae deletion strains, locus YNL233W, strain BNI4, active compounds read low 1 | S. cerevisiae deletion strains, locus YNL248C, strain rpa49, active compounds read low 1.01 | S. cerevisiae deletion strains, locus YNL250W, strain rad50, active compounds read low 1.02 | S. cerevisiae deletion strains, locus YNL271C, strain bni1, active compounds read low 1.02 | S. cerevisiae deletion strains, locus YNL298W, strain CLA4, active compounds read low 1.03 | S. cerevisiae deletion strains, locus YNL307C, strain MCK1, active compounds read low 1.04 | S. cerevisiae deletion strains, locus YNL322C, strain KRE1 (second series), active compounds read low 1.01 | S. cerevisiae deletion strains, locus YNR049C, strain mso1, active compounds read low 1.01 | S. cerevisiae deletion strains, locus YNR052C, strain pop2, active compounds read low 1.02 | S. cerevisiae deletion strains, locus YOL006C, strain TOP1, active compounds read low 0.993 | S. cerevisiae deletion strains, locus YOL012C, strain htz1 1.14 | S. cerevisiae deletion strains, locus YOL147C, strain pex11, active compounds read low 1.03 | S. cerevisiae deletion strains, locus YOR001W, strain rrp6, active compounds read low 1.02 | S. cerevisiae deletion strains, locus YOR061W, strain CKA2, active compounds read low 1.01 | S. cerevisiae deletion strains, locus YOR069W, strain VPS5, active compounds read low 1 | S. cerevisiae deletion strains, locus YOR070C, strain gyp1, active compounds read low 1.01 | S. cerevisiae deletion strains, locus YOR080W, strain dia2, active compounds read low 1.01 | S. cerevisiae deletion strains, locus YOR083W, strain WHI5, active compounds read low 1.02 | S. cerevisiae deletion strains, locus YOR106W, strain vam3, active compounds read low 1.03 | S. cerevisiae deletion strains, locus YOR136W, strain idh2, active compounds read low 1.02 | S. cerevisiae deletion strains, locus YOR144C, strain elg1, active compounds read low 1.01 | S. cerevisiae deletion strains, locus YOR184W, strain ser1, active compounds read low 1.03 | S. cerevisiae deletion strains, locus YOR231W, strain MKK1, active compounds read low 0.995 | S. cerevisiae deletion strains, locus YOR265W, strain rbl2, active compounds read low 1.01 | S. cerevisiae deletion strains, locus YOR270C, strain vph1, active compounds read low 1.04 | S. cerevisiae deletion strains, locus YOR290C, strain snf2, active compounds read low 1 | S. cerevisiae deletion strains, locus YOR316C, strain cot1, active compounds read low 1.02 | S. cerevisiae deletion strains, locus YPL051W, strain arl3, active compounds read low 1.02 | S. cerevisiae deletion strains, locus YPL055C, strain LGE1, active compounds read low 1.01 | S. cerevisiae deletion strains, locus YPL078C, strain atp4, active compounds read low 1.03 | S. cerevisiae deletion strains, locus YPL106C, strain sse1, active compounds read low 1.01 | S. cerevisiae deletion strains, locus YPL240C, strain hsp82, active compounds read low 1.01 | S. cerevisiae deletion strains, locus YPL256C, strain CLN2, active compounds read low 1.03 | S. cerevisiae deletion strains, locus YPR119W, strain clb2, active compounds read low 1.02 | S. cerevisiae deletion strains, locus YPR141C, strain kar3, active compounds read low 1.02 | S. cerevisiae deletion strains, locus YPR163C, strain tif3, active compounds read low 1.04 | S. cerevisiae deletion strains, locus YPR167C, strain met16, active compounds read low 1.02 | S. cerevisiae deletion strains, strain wtn01, active compounds read low 1.02 | S. cerevisiae strains, strain wild type, active compounds read low 0.999
